Data: PubChem BioAssay (NCATS)
Records with an inconclusive call do not appear. Active and inactive are the calls of the source. Calls follow the shape of the dose curve; as a rule, active = well fitted inhibition curve with a large enough effect; inconclusive = small, poorly fitted or top-dose-only effect; inactive = flat fitted curve, though single readings scatter.

How the values were obtained:
P94_40 = assay: qHTS profiling for inhibitors of Plasmodium falciparum proliferation (AID 504749); also: potency is read from the fitted curve at half-maximal effect; settings: P. falciparum in erythrocytes, SYBR Green DNA, 72 h; series mostly up to 28.7 µM
Summary of the method: (§1)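 SYBR Green fluorescence (ex 485 nm, em 535 nm) reports parasite DNA after 72 h compound exposure of infected red cells at 0.3% parasitemia, 2.5% hematocrit; signal normalized to 0.29 uM artemisinin and vehicle wells.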

PAD = assay: as above; settings: P. falciparum in erythrocytes, SYBR Green DNA, 72 h; series mostly up to 28.7 µM
Summary of the method: as §1

PC15 = assay: as above; settings: P. falciparum in erythrocytes, SYBR Green DNA, 72 h; series mostly up to 28.7 µM
Summary of the method: as §1

PC26 = assay: as above; settings: P. falciparum in erythrocytes, SYBR Green DNA, 72 h; series mostly up to 28.7 µM
Summary of the method: as §1

PC49 = assay: as above; settings: P. falciparum in erythrocytes, SYBR Green DNA, 72 h; series mostly up to 28.7 µM
Summary of the method: as §1

SC27B = assay: as above; settings: P. falciparum in erythrocytes, SYBR Green DNA, 72 h; series mostly up to 28.7 µM
Summary of the method: as §1

TAB109 = assay: as above; settings: P. falciparum in erythrocytes, SYBR Green DNA, 72 h; series mostly up to 28.7 µM
Summary of the method: as §1

TAB113 = assay: as above; settings: P. falciparum in erythrocytes, SYBR Green DNA, 72 h; series mostly up to 28.7 µM
Summary of the method: as §1

TAB165 = assay: as above; settings: P. falciparum in erythrocytes, SYBR Green DNA, 72 h; series mostly up to 28.7 µM
Summary of the method: as §1

W2 = assay: as above; settings: P. falciparum in erythrocytes, SYBR Green DNA, 72 h; series mostly up to 28.7 µM
Summary of the method: as §1

CRL-7250 = normal cell line; assay: Cytotoxic Profiling of Annotated Libraries Using Quantitative High-Throughput Screening (AID 1296008); settings: Five cell lines viability, CellTiter-Glo ATP luminescence, 48-72 h; stronger effect = lower value; as to max response: % is scaled to controls: 0 for no effect and ±100 for the full control effect
Summary of the method: (§2)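 Cells exposed to compounds for 48 or 72 hr at 37 degrees Celsius. Viability read as ATP-coupled luminescence with CellTiter-Glo after 10 min at room temperature.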

HEK293 = assay: as above; settings: Five cell lines viability, CellTiter-Glo ATP luminescence, 48-72 h; stronger effect = lower value
Summary of the method: as §2

HaCat [1] = assay: as above; settings: Five cell lines viability, CellTiter-Glo ATP luminescence, 48-72 h; stronger effect = lower value
Summary of the method: as §2

KB-3-1 = assay: as above; settings: Five cell lines viability, CellTiter-Glo ATP luminescence, 48-72 h, stronger effect = lower value
Summary of the method: as §2

NIH3T3 = assay: as above; settings: Five cell lines viability, CellTiter-Glo ATP luminescence, 48-72 h; stronger effect = lower value
Summary of the method: as §2

HACAT [2] = assay: qHTS assay to identify novel small-molecules to repurpose for Merkel cell carcinoma treatment (AID 1296009); settings: MCC and control cell lines, CellTiter-Glo viability, 72 h; at 44.8 µM (top of the series) unless noted; as to activity change, negative = cytotoxicity: % is scaled to controls: 0 for no effect and ±100 for the full control effect
Summary of the method: (§3)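 CellTiter-Glo luminescence after 72 hr compound exposure at 37 degree celsius gave cell viability. Libraries NPC and MIPE were run as 8- and 11-point dose responses; RLUs normalized to DMSO (negative) and no-cell (cytotoxicity) controls.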

MCC-13 = assay: as above; settings: MCC and control cell lines, CellTiter-Glo viability, 72 h; series mostly up to 46 µM
Summary of the method: as §3

MCC-26 = assay: as above; settings: MCC and control cell lines, CellTiter-Glo viability, 72 h; series mostly up to 46 µM
Summary of the method: as §3

MKL-1 = assay: as above; settings: MCC and control cell lines, CellTiter-Glo viability, 72 h; series mostly up to 46 µM
Summary of the method: as §3
Also: nearly all actives have a fitted effect of over 60% in size.

COC(=O)c1ccc(O)cc1
inactive: Potency (P94_40) | Potency (PAD) | Potency (PC15) | Potency (PC26) | Potency (PC49) | Potency (SC27B) | Potency (TAB109) | Potency (TAB113) | Potency (TAB165) | Potency (W2) | max response (CRL-7250) 1% | max response (HEK293) 3.26% | outcome (HaCat [1]) | max response (KB-3-1) 0.911% | outcome (NIH3T3) | outcome (HACAT [2]) | outcome (MCC-13) | outcome (MCC-26) | outcome (MKL-1)

CCOc1cc(NC(C)=O)ccc1C(=O)OC
inactive: Potency (P94_40) | Potency (PAD) | Potency (PC15) | Potency (PC26) | Potency (PC49) | Potency (SC27B) | Potency (TAB109) | Potency (TAB113) | Potency (TAB165) | Potency (W2) | max response (CRL-7250) 3.11% | max response (HEK293) 0.16% | outcome (HaCat [1]) | max response (KB-3-1) 19.6% | max response (NIH3T3) 0.0399% | outcome (HACAT [2]) | outcome (MCC-13) | outcome (MCC-26) | outcome (MKL-1)

Cc1c(N(C)C)c(=O)n(-c2ccccc2)n1C
inactive: Potency (P94_40) | Potency (PAD) | Potency (PC15) | Potency (PC26) | Potency (PC49) | Potency (SC27B) | Potency (TAB109) | Potency (TAB113) | Potency (TAB165) | Potency (W2) | outcome (CRL-7250) | max response (HEK293) -3.5% | outcome (HaCat [1]) | max response (KB-3-1) -5.96% | max response (NIH3T3) 4.65% | outcome (HACAT [2]) | outcome (MCC-13) | outcome (MCC-26) | outcome (MKL-1)

Cc1c(NC(C)C)c(=O)n(-c2ccccc2)n1C
inactive: Potency (P94_40) | Potency (PAD) | Potency (PC15) | Potency (PC26) | Potency (PC49) | Potency (SC27B) | Potency (TAB109) | Potency (TAB113) | Potency (TAB165) | Potency (W2) | outcome (CRL-7250) | max response (HEK293) -10.6% | outcome (HaCat [1]) | max response (KB-3-1) 6.84% | outcome (NIH3T3) | outcome (HACAT [2]) | outcome (MCC-13) | outcome (MCC-26) | outcome (MKL-1)

Cc1cc(OI)c(C(C)C)cc1-c1cc(C(C)C)c(OI)cc1C
active: Potency (P94_40) 11.2 µM | Potency (PC15) 11.2 µM | Potency (TAB113) 10 µM | Potency (W2) 6.01 µM
inactive: outcome (CRL-7250) | max response (HEK293) 2.3% | outcome (HaCat [1]) | max response (KB-3-1) 12.2% | max response (NIH3T3) -2.54% | outcome (HACAT [2]) | outcome (MCC-13) | outcome (MCC-26) | outcome (MKL-1)

NC(N)=NCCN1CCCCCCC1
inactive: Potency (P94_40) | Potency (PAD) | Potency (PC15) | Potency (PC26) | Potency (PC49) | Potency (SC27B) | Potency (TAB109) | Potency (TAB113) | Potency (TAB165) | Potency (W2) | max response (CRL-7250) -19.7% | max response (HEK293) 0.733% | outcome (HaCat [1]) | max response (KB-3-1) 18.1% | max response (NIH3T3) 4.36% | outcome (HACAT [2]) inactive [at 0.588 µM] | activity change, negative = cytotoxicity (MCC-13) 12.6% [at 0.597 µM] | activity change, negative = cytotoxicity (MCC-26) 12.5% [at 0.597 µM] | activity change, negative = cytotoxicity (MKL-1) 13.2% [at 0.597 µM]

CC(CN(C)C)C(C)(O)Cc1ccc(Cl)cc1 (stereo not drawn)
inactive: Potency (PAD) | Potency (PC15) | outcome (CRL-7250) | max response (HEK293) 3.34% | outcome (HaCat [1]) | max response (KB-3-1) 6.05% | outcome (NIH3T3) | outcome (HACAT [2]) | outcome (MCC-13) | outcome (MCC-26) | outcome (MKL-1)
active: Potency (W2) 2.39 µM

CCN(CC)CC1CCCCN1CC(=O)N1c2ccccc2C(=O)Nc2cccnc21 (stereo not drawn)
inactive: Potency (P94_40) | Potency (PAD) | Potency (PC15) | Potency (PC26) | Potency (PC49) | Potency (SC27B) | Potency (TAB109) | Potency (TAB113) | Potency (TAB165) | Potency (W2) | max response (CRL-7250) -4.06% | max response (HEK293) 4.03% | outcome (HaCat [1]) | max response (KB-3-1) 6.89% | max response (NIH3T3) 4.32% | outcome (HACAT [2]) | outcome (MCC-13) | outcome (MCC-26) | outcome (MKL-1)

Cc1c(C(=O)NCCO)[n+](=O)c2ccccc2n1[O-]
inactive: Potency (P94_40) | Potency (PAD) | Potency (PC15) | Potency (PC26) | Potency (PC49) | Potency (SC27B) | Potency (TAB109) | Potency (TAB113) | Potency (TAB165) | Potency (W2) | outcome (CRL-7250) | max response (HEK293) 0.33% | outcome (HaCat [1]) | max response (KB-3-1) -16.8% | outcome (NIH3T3) | outcome (HACAT [2]) | outcome (MCC-13) | outcome (MCC-26) | outcome (MKL-1)
